Test [1] relates to Tyrosine-protein kinase ABL1 (Homo sapiens), P00519 [T315I]. The following applies: at 1 µM.
Test [2] has as its system Tyrosine-protein kinase ABL1 (Homo sapiens), P00519 [Y253F]. The following applies: at 0.1 µM.
The test system is the same in test [3]. The note with it: at 1 µM.
Test [4] concerns the target Tyrosine-protein kinase ABL1 (Homo sapiens) (UniProt P00519). The following applies: at 0.1 µM.
For test [5] the target is unchanged. The note with it: at 1 µM.
Test [6] concerns the target ALK tyrosine kinase receptor (Homo sapiens) (UniProt Q9UM73). The following applies: at 0.1 µM.
For test [7] the target is unchanged. The note with it: at 1 µM.
In test [8] the target is Tyrosine-protein kinase ABL2 (Homo sapiens) (UniProt P42684). The note with it: at 0.1 µM.
Chain of Tyrosine-protein kinase ABL2 (Homo sapiens) (P42684 whole entry): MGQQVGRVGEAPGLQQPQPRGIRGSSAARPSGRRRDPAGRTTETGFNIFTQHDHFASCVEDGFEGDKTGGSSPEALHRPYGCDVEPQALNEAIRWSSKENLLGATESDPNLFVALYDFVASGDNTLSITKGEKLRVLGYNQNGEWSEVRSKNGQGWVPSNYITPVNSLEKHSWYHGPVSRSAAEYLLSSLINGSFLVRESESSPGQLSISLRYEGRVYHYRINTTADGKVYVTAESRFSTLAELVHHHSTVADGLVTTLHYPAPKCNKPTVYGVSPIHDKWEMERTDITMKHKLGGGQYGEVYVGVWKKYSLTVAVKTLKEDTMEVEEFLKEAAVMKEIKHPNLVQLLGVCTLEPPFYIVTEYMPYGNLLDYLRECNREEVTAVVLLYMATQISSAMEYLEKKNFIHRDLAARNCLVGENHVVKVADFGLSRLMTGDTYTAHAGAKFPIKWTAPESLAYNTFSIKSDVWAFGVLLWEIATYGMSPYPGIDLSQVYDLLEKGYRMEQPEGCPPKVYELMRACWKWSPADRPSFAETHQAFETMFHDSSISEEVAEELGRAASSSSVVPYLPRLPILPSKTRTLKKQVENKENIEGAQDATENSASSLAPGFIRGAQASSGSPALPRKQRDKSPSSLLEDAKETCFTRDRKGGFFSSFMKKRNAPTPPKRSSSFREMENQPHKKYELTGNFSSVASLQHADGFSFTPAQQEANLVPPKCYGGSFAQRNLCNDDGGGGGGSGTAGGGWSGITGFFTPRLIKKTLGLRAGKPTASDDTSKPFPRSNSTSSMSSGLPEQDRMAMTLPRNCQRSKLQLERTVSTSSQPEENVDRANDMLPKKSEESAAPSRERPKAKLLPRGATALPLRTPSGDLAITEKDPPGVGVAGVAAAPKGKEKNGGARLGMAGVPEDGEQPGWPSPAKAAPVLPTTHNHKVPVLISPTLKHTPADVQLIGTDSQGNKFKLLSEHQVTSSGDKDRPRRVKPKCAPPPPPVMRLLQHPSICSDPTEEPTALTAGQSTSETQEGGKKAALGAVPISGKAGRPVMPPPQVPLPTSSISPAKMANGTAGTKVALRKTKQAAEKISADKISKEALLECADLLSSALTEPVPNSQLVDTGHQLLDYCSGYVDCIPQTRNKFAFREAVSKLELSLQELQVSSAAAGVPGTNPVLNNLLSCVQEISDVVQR
Test [9] shares this target. The following applies: at 1 µM.
The target in test [10] is Tyrosine-protein kinase receptor UFO (Homo sapiens) (UniProt P30530). The note with it: at 0.1 µM.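 Also: values are mean percent inhibition of AXL from the GSK PKIS screen.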
Chain of Tyrosine-protein kinase receptor UFO (Homo sapiens) (P30530 whole entry): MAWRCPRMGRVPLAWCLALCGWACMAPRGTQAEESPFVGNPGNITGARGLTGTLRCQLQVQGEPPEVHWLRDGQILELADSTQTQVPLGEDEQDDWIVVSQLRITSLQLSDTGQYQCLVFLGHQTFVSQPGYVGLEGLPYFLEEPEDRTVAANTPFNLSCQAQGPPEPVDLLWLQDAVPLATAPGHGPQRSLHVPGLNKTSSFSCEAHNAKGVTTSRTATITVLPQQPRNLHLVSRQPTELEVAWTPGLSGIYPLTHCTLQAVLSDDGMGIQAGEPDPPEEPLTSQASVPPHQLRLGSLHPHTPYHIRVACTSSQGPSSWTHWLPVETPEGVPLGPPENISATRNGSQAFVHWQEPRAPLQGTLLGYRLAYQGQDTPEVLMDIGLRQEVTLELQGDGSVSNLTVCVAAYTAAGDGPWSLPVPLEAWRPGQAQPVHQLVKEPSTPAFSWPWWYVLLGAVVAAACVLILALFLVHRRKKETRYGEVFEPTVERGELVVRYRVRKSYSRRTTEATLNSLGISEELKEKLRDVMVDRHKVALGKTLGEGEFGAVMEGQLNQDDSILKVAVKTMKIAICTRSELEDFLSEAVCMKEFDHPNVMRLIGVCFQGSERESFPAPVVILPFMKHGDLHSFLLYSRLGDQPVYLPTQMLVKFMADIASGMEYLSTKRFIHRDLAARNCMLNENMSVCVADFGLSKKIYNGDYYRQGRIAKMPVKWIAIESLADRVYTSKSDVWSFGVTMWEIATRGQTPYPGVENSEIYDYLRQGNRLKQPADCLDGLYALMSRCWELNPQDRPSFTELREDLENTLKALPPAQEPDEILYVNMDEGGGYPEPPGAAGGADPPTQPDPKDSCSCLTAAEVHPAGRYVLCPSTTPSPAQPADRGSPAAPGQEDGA

Chain of ALK tyrosine kinase receptor (Homo sapiens) (Q9UM73 19-1620 limits assumed): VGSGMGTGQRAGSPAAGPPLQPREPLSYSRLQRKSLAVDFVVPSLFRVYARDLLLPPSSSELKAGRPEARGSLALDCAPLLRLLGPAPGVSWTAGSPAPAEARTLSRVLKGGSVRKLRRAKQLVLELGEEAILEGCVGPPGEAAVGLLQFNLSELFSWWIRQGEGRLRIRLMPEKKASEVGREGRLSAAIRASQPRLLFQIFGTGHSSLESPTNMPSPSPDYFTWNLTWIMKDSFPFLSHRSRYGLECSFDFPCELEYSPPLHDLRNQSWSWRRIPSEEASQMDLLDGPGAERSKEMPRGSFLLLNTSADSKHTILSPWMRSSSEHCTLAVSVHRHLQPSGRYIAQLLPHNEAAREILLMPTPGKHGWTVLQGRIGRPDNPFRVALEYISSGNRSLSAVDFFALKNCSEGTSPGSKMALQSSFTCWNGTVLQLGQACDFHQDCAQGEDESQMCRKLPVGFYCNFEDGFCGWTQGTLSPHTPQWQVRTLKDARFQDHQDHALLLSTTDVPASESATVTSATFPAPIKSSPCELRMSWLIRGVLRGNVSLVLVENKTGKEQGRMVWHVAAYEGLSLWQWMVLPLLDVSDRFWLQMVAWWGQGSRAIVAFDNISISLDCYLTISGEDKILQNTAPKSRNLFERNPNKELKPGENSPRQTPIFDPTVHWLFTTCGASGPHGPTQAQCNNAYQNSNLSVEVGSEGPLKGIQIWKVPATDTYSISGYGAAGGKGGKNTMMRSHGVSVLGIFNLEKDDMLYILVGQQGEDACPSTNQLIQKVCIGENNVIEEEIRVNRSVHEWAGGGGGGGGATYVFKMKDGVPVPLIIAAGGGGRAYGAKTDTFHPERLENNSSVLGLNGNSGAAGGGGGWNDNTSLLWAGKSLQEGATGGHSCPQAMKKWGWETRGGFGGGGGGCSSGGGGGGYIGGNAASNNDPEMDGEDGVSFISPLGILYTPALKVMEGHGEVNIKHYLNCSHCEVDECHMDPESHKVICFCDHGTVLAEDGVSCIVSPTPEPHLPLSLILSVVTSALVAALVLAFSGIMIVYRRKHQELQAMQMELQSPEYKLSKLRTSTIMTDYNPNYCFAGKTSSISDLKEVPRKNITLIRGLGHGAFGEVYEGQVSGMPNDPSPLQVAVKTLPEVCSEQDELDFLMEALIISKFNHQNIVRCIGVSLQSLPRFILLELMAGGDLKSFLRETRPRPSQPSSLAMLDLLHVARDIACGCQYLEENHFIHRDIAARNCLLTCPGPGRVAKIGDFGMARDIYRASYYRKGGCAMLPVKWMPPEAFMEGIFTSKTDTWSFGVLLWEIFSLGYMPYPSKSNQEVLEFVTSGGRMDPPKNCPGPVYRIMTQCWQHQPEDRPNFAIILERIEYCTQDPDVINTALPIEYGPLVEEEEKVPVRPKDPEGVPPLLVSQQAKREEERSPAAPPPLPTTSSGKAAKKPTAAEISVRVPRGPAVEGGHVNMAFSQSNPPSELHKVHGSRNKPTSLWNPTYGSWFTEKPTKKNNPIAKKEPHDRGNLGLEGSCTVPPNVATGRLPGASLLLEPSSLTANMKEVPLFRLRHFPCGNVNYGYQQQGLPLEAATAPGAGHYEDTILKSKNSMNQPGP

Broadly, the inhibition is the change of the read-out against control, counted positive when it falls. Turning to `COc1ccc(-c2ccc3c(NC(=O)C4CC4)n[nH]c3n2)cc1`, the inhibition in [1] amounted to 21.2%; in test [2] it was 2.3%; in test [3] it was 9.63%; in test [4], 2.39%; in test [5], 19.3%; in [6], 1.28%. In addition, the inhibition in [7] was 1.76%; in test [8], 2.81%; in test [9], 8.05%; in test [10], -1.95%.
Take `CCS(=O)(=O)c1ccc(OC)c(Nc2ncc(-c3ccccc3Cl)o2)c1`: the inhibition stood at 11.7% in test [1]; 5.95% in test [2]; 33.3% in [3]; 2.99% in [4]; 29.3% in test [5]; 0.79% in [6]. The inhibition is 5.19% in [7], 4.89% in test [8], 24.5% in [9] and -0.86% in [10].
In the case of `COc1cc2ncn(-c3cc(OCc4cccs4)c(C(N)=O)s3)c2cc1OC`, the inhibition is 59.6% in test [1]; 9.05% in [2]; 41.8% in [3]; 3.87% in [4]; 42% in test [5]; -3.76% in [6]. Besides, the inhibition in test [7] turned out to be 6.72%; in [8] it was 0.54%; in test [9], 18.4%; in test [10], 3.68%.
In the case of `Fc1ccc(-c2ncn(CCCN3CCOCC3)c2-c2ccncc2)cc1`, the inhibition in test [1] is -0.98%; in [2], -0.87%; in [3], 0.03%; in test [4], 1.14%; in [5] it was 0.89%; in test [6], 1.45%. Further, the inhibition in test [7] is -0.45%; in test [8], 1.71%; in test [9], 5.07%; in test [10], -0.1%.
`Fc1ccc(-c2c(-c3ccncc3)nc3n2CCS3)cc1`: the inhibition in test [1] was 3.81%; in test [2], 2.69%; in test [3], 5.48%; in [4], -1.32%; in test [5], 2.3%; in [6], -2.59%. The inhibition in test [7] was -1.88%; in test [8] it was -2.22%; in [9], 2.07%; in test [10] it was -4.74%.
Regarding `N#Cc1ccc(Oc2nccc(-c3c(-c4ccc(F)cc4)ncn3C3CCNCC3)n2)cc1`, the inhibition came out at 5.17% in test [1]; 2.11% in test [2]; 5.93% in [3]; 3.72% in [4]; 5.42% in test [5]; 3.58% in test [6]. Moreover, the inhibition was 5.33% in test [7], 1.9% in test [8], 6.94% in test [9] and -5.46% in test [10].
For `NC(=O)Cc1ccccc1Oc1nccc(-c2c(-c3ccc(F)cc3)ncn2C2CCNCC2)n1`, the inhibition was -0.82% in test [1]; 1.75% in test [2]; 1.1% in [3]; 2.7% in test [4]; 5.08% in test [5]; 4.05% in [6]. Also, the inhibition in [7] was 8.13%; in test [8], 2.21%; in [9], 2.93%; in test [10], -5.91%.
Regarding `COc1cc(Nc2ncc3c(C)nc(-c4cccc(C(F)(F)F)c4)n3n2)cc(OC)c1OC`, the inhibition in [1] was 13.1%; in test [2], 3.77%; in [3], 16.2%; in test [4], 2.35%; in [5] it was 14.6%; in test [6], 2.22%. In addition, the inhibition in test [7] is 6.97%; in test [8], 3.85%; in test [9] it was 13.1%; in test [10], -3.79%.
For `CN(c1ccc(NC(=O)Nc2c(Cl)cccc2Cl)cc1)c1ccnc(Nc2cccc(CS(C)(=O)=O)c2)n1`, the inhibition is 73.2% in test [1]; 19.4% in test [2]; 56.2% in [3]; 16.9% in test [4]; 53.1% in [5]; 1.74% in test [6]. In addition, the inhibition in [7] came to 4.6%; in test [8] it was 25.1%; in test [9], 55.1%; in test [10], 4.33%.
Consider `CN(C)c1ccc2c(c1)/C(=C/Nc1ccc(S(N)(=O)=O)cc1)C(=O)N2`, for which the inhibition in test [1] was 18.4%; in test [2], 4.7%; in test [3], 18.7%; in test [4], 2.76%; in [5], 21.3%; in test [6] it was 1.86%. For the same compound, the inhibition in test [7] came to 8.32%; in [8], 2.83%; in test [9], 4.52%; in [10] it was 0.79%.
`COc1cc2ncn(-c3cc(OCCc4ccccc4)c(C(N)=O)s3)c2cc1OC`: the inhibition stood at 8.39% in [1]; 3.32% in test [2]; 9.56% in test [3]; 2.3% in test [4]; 13.7% in test [5]; 1.95% in [6]. In addition, the inhibition in [7] was 5.89%; in test [8] it was 2.26%; in test [9] it was 8.26%; in [10], -5.54%.
Take `O=C(Nc1n[nH]c2cc(-c3ccccc3)ccc12)C1CC1`: the inhibition stood at 82.8% in test [1]; 22.3% in test [2]; 68% in test [3]; 13.5% in test [4]; 63.8% in [5]; 3.37% in [6]. The inhibition in [7] was 4.86%; in [8] it was 6.15%; in [9] it was 31.2%; in [10], -8.55%.
`NC(=O)c1cc(-c2ccc(F)cc2)cc(-c2ccncc2)c1N`: the inhibition in test [1] came out at 4.82%; in test [2] it was 4.33%; in test [3], 5.14%; in test [4] it was 2.42%; in [5], 6.04%; in [6], 1.8%. For the same compound, the inhibition is 4.91% in test [7], 1.26% in test [8], 5.07% in test [9] and -7.77% in [10].
In the case of `O=C(Nc1n[nH]c2cc(-c3cc(F)ccc3F)ccc12)C1CC1`, the inhibition in test [1] was determined as 74%; in test [2], 13.8%; in test [3], 49.6%; in test [4] it was 8.06%; in test [5], 51.4%; in test [6], 2.02%. Further, the inhibition was 4.05% in test [7], 3.87% in test [8], 19% in test [9] and -7.5% in test [10].
Regarding `Fc1ccc(-c2nc3n(c2-c2ccncc2)CCS3)cc1`, the inhibition in [1] is 2.55%; in test [2] it was 3.68%; in [3] it was 5.02%; in [4], -1.35%; in [5], 3.25%; in test [6] it was -0.77%. Besides, the inhibition in test [7] is 0.29%; in [8], 0.16%; in test [9], 4.56%; in [10], -7.95%.
For the compound `Clc1ccc(CNc2nccc(-c3cnn4ncccc34)n2)cc1`, the inhibition in [1] is 2.99%; in test [2], 2.53%; in test [3], 4.96%; in [4], 1.08%; in test [5], 8.86%; in test [6] it was -0.45%. Moreover, the inhibition stood at 3.1% in [7], 3.17% in test [8], 7.59% in test [9] and 1.22% in test [10].
`COc1ccc2cc(-c3c(-c4ccncc4)nc(-c4ccc([S+](C)[O-])cc4C)n3C)ccc2c1` (stereo not given): the inhibition in test [1] is 54.5%; in [2] it was 1.98%; in test [3], 16%; in test [4], 2.56%; in [5] it was 15.7%; in test [6] it was -0.66%. Further, the inhibition in test [7] is 2.15%; in test [8] it was 5.58%; in [9], 12.1%; in [10], 1.01%.

(Values after ChEMBL document CHEMBL1961873, “Compounds: GSK PKIS; Assays: Nanosyn kinase panel” (2012).)
